# Screening data: PubChem, National Center for Advancing Translational Sciences (NCATS)
# Pf growth 96h = inhibits malaria parasite growth, 96 h | P. falciparum luciferase reporter growth, 96 h | Potency, µM (titrated, usually from 28.7 µM), for the others: at the top dose activity change, negative = inhibition, actives largely listed as inhibitors | hit rate 6.9% among 320,000 | AID 504834; note: potency is the fitted concentration of half-maximal effect; % is set by controls: 0 for no effect and ±100 for the full control effect
#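 P. falciparum expressing integrated firefly luciferase, in erythrocytes at 2% hematocrit, 0.05% parasitemia, incubated with compounds 96 h at 37 C, 5% CO2. Growth inhibition read as loss of luminescence; two-generation exposure targets delayed-death apicoplast inhibitors.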
# Shiga inhibitor = Shiga toxin inhibition; Vero cells, Shiga toxin protein synthesis inhibition reporter; inhibition, % at 38.7 µM; hit rate 9.2% among 290,000; AID 2315; in the data active = inhibition mostly above about 28%, no sharp cut-off; inactive = mostly below about 43%; note: 0% is about no effect
# Cycloheximide cs = affects cycloheximide protein synthesis inhibition readout, counter-screen | cell reporter, cycloheximide protein synthesis inhibition counterscreen | max response, % | hit rate 12% among 300,000 | AID 2314; in the data active = max response mostly above about 13%, no sharp cut-off; inactive = mostly below about 14%; note: read at 38.3 µM for the half of the compounds with a filed dose; 0% is about no effect
# Pf growth 48h = P. falciparum growth inhibition at 48 hours (one generation); hit rate 5.9% among 310,000; Potency, µM (doses to about 28.7 µM), inactives show top-dose activity change, negative = inhibition, actives largely listed as inhibitors; P. falciparum luciferase growth in erythrocytes, 48 h; note: potency is the fitted concentration of half-maximal effect; % is set by controls: 0 for no effect and ±100 for the full control effect
#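 Luminescence readout; reporter = integrated firefly luciferase in P. falciparum. RBC culture at 2% hematocrit, 0.1% parasitemia final, 37 C/5% CO2; decreased signal taken as growth inhibition.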
# * hit, by the source's call; i = inactive; u = inconclusive; x = no result shown; [ ] = remark or other dose. A selection: hits, their analogues and other compounds. The true share with any hit is near 21%. Unless noted, calls come from the whole dose curve; as a rule, active = well fitted inhibition curve with a large enough effect; inconclusive = small, poorly fitted or top-dose-only effect, or another doubt; inactive = no such curve, though single readings can be large or run the other way.
SMILES,Pf growth 96h,Shiga inhibitor,Cycloheximide cs,Pf growth 48h
O=C(CNC(=O)c1ccc(Cl)c([N+](=O)[O-])c1)OC1CCCCC1=O (stereo not drawn),2.6%,x,x,0.4%
O=C(Nc1ccc(Cl)cc1)c1ccc2c(c1)OCO2,x,48.8*,29.6*,197.6%
O=C1c2ccccc2C(Nc2ccccc2)N1c1ccc(Cl)cn1 (stereo not drawn),u,169.0*,70.6*,x
CCC(C)NC(=O)c1cc(-c2ccc(OC)cc2)on1 (stereo not drawn),37.2%,66.4*,28.7*,x
Cc1cc(C)c(S(=O)(=O)Nc2ccc(OCC(=O)O)cc2)c(C)c1,2.6%,9.2,5.2,x
Cc1nn(C)c(C(=O)N/N=C/c2cccnc2)c1Br,u,-4.1,-3.4,-2.9%
Cc1cc(C)cc(NC(=O)COC(=O)CC2CCCC2)c1,5.1%,x,x,-17.2%
Cc1ccc2nc(N(CCCN(C)C)C(=O)c3ccco3)sc2c1,-9.5%,53.4,17.2,37.4%
C=CCn1c(N)cc(=O)nc1SC(C)C(=O)Nc1cccc2ccccc12 (stereo not drawn),u,7.1,-2.8,u
C/C(=N/N=C(\C)c1ccccc1O)c1ccccc1O,19.2%,38.5*,24.0*,158.5%
O=C(O)c1ccccc1Nc1ccc([N+](=O)[O-])cc1,u,32.0,26.9*,41.1%
Cc1ccc(-c2nn(-c3ccccc3)cc2C(=O)N2CCN(c3ccccn3)CC2)cc1,u,42.2*,32.6,u
Cc1ccc(N/C=C/C(=O)c2ccco2)c(O)c1,90.8%,69.7*,60.1*,111.1%
Cc1ccc(CNC(=O)Cc2ccc(Br)cc2)cc1,i,19.0,-3.1,49.5%
COc1ccc(N=Cc2cc3c(cc2O)OC(N)=C(C#N)C3c2ccccc2)cc1 (stereo not drawn),123.2%,-10.0,10.7*,17.4%
CCC(=O)n1nc(-c2cccnc2)nc1NCc1ccccc1,203.5%,9.0,1.9,2.0%
CC(=O)c1ccc(N2CCN(C(=O)C(=O)c3cn(CC(=O)N4CCCCCC4)c4ccccc34)CC2)cc1,u,-2.4,1.9,u
O=c1c2cn[nH]c2nc(SCc2cc(=O)n3cc(Br)ccc3n2)n1-c1ccc(Br)cc1,-28.2%,25.8,21.9*,11.7µM*
Fc1ccccc1CSc1nnnn1-c1ccc2c(c1)OCO2,x,22.6,16.3*,u
Cc1ccc(-c2csc(NC(=O)C[n+]3cc(-c4ccc(C)cc4)n4c3CCC4)n2)cc1,-45.8%,37.9,13.0,u
COc1ccc(CN(C(=O)CNC(=O)c2ccco2)C(C(=O)NCC2CCCO2)c2ccccc2)cc1 (stereo not drawn),2.33µM*,1.3,7.8,-4.4%
NC(=O)c1cnn2c(-c3ccc(Cl)cc3Cl)ccnc12,2.4%,-3.7,-4.4,3.2%
N#CCC(=O)N/N=C/c1ccc(N2N=C(c3ccccc3)CC2c2ccccc2)cc1 (stereo not drawn),u,2.4,10.4*,u
CCOC(=O)c1ccc(NC(=O)NNC(=O)CCc2ccc(OC)cc2)cc1,38.1%,-1.3,-1.2,u
CCC(C(=O)Nc1nnc(-c2ccco2)s1)c1ccccc1 (stereo not drawn),11.7µM*,-27.9,-2.3,2.6%
SMILES,Pf growth 96h,Shiga inhibitor,Cycloheximide cs,Pf growth 48h
Cc1csc(SCC(=O)Nc2cc(S(=O)(=O)N3CCOCC3)ccc2N2CCOCC2)n1,u,-1.7,-1.0,u
c1ccc(CSc2ccc(-c3cccs3)nn2)nc1,u,50.9*,43.7*,200.2%
CC(=O)c1ccc(NC(=O)CNCc2cccs2)cc1,38.6%,52.3*,54.4*,x
CN1CCN(c2ccccc2NC(=O)c2ccc(-c3ccc(Br)cc3)o2)CC1,4.1%,16.7,-3.6,13.1µM*
O=C(Nc1ccc2c(c1)oc1ccccc12)N1CCOCC1,53.7%,83.7*,52.3*,x
COc1ccc(C(C)=O)cc1CN1C(=O)NC(c2ccccc2)(c2ccccc2)C1=O,u,16.3,-0.3,u
CCOc1ccc(Cc2c(C)[nH]c3ccc(C(=O)O)cc3c2=S)cc1,-26.4%,-6.3,0.8,2.7%
COc1ccccc1C1CCN(Cc2ccc(C)cc2)CC1,u,-5.9,-3.6,x
CCOc1ccc(C(C)=O)cc1CN1C(=O)NC2(CCCCCCC2)C1=O,u,-17.2,-1.2,11.7µM*
c1ccc(CN2CCN(c3nc4ccccc4s3)CC2)cc1,131.8%,96.1*,53.2*,116.6%
O=C(CCl)Nc1cccc(S(=O)(=O)N2CCCCCC2)c1,5.22µM*,-5.7,9.1,6.57µM*
COc1ccc(-c2csc(NC(=S)NC(=O)c3ccco3)n2)cc1,11.5%,-22.1,5.3,30.0%
COC(=O)c1[nH]c2cc(OC)ccc2c1NC(=O)CCN1CCCC(C)(C)C1,1.65µM*,-19.5,-4.7,1.3%
O=C(c1ccc(Cl)c(S(=O)(=O)N2CCOCC2)c1)N(Cc1ccco1)Cc1cccs1,2.62µM*,x,x,u
COc1ccc(C2CC(=O)N(CC(=O)NCC3CCCO3)c3ccccc3S2)cc1 (stereo not drawn),25.2%,72.5,34.3*,9.5%
COC(=O)c1cc(-c2ccc3c(c2)OCO3)nc2ccccc12,0.415µM*,7.3,-0.5,3.4%
Cc1[nH]c(C)c(S(=O)(=O)N2c3ccccc3CC2C)c1C(=O)N1CCCCC1 (stereo not drawn),14.7µM*,-2.2,-3.4,-10.6%
Cc1cccc(NC(=S)N/C(=N/S(=O)(=O)c2ccccc2)c2ccccc2)c1,x,17.8*,43.9*,78.0%
CCOc1ccc(NC(=O)CSc2ncc(-c3ccc(F)cc3)n2Cc2ccco2)cc1,u,8.2,11.2,u
O=C(c1ccc([N+](=O)[O-])cc1)n1nc(-c2ccccc2)nc1NCc1ccc(F)cc1,194.4%,36.6*,16.9*,-6.1%
CCC(C(=O)NC1CCCC1)N(C(=O)Cn1nnc(-c2ccc(C)o2)n1)c1ccc(F)cc1 (stereo not drawn),11.7µM*,-4.7,-0.5,-2.0%
O/N=C/c1ccnc(SCc2ccc(Cl)cc2)n1,326.3%,74.7*,51.2*,141.6%
COc1ccc(-c2cc(=O)oc3cc(OCC(=O)Nc4ccccn4)ccc23)cc1,53.4%,25.7*,26.3*,37.1%
COc1ccc(/C=C/C(=O)NCC(c2ccc(F)cc2)N2CCOCC2)cc1OC (stereo not drawn),u,-2.8,4.8,8.28µM*
Cc1ccc2occ(CN3CCN(c4ccccc4)CC3)c(=O)c2c1,26.0%,8.0,2.7,5.0%
SMILES,Pf growth 96h,Shiga inhibitor,Cycloheximide cs,Pf growth 48h
CC#CCN(Cc1ccco1)C(=O)c1ccc(OC2CCN(Cc3ccccn3)CC2)cc1,35.5%,-3.9,1.4,u
CCN(CC)P(=O)(Nc1ccc(C)cc1Br)c1ccc(N(C)C)cc1NC(=O)c1ccco1 (stereo not drawn),u,17.2,13.6,u
O=C(CSc1nc2ccccc2c2c1CCCC2)N1CCOCC1,9.28µM*,-3.8,-7.8,2.8%
Cc1[nH]c2ccccc2c1C(=O)NS(=O)(=O)Nc1ccc(Cl)cc1,u,30.9,8.9,9.9%
COC(=O)c1c(C)nc(C)c(C(=O)OC)c1-c1ccccc1[N+](=O)[O-],x,0.8,-5.7,x
Cc1nn(CCCC(=O)Nc2cc(Oc3ccccc3)cc([N+](=O)[O-])c2)c(C)c1[N+](=O)[O-],52.7%,-9.2,-1.2,-13.2%
c1ccc2c(c1)Cn1nc(Cc3nc4c(s3)CCCC4)nc1-2,14.5%,74.2*,34.8*,26.1%
O=C(Nc1cc([N+](=O)[O-])ccc1N1CCCC1)c1cccs1,13.1µM*,7.5,-2.8,u
COc1cccc(C(=O)Nc2ccc3c(c2)OCO3)c1OC,137.5%,89.3*,47.8*,162.1%
